From PubChem BioAssay

The molecules below were run on Chordin-like protein 2 (CHRDL2) (assay: CHRDL2 small-molecule binders, primary screen, biochemical, small-molecule microarray, 635 nm fluorescence (AID 1126;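 note: printed compound slides probed with Chrdl2 protein at 4 µg/mL for 1 h at 4 C; score merges 667 nm emission intensity with signal to noise over three replicate slides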)). Conditions: small-molecule microarray binding, fluorescence 635 nm; higher = more signal.

SMILES | composite z-score
COCC#Cc1ccc([C@@H]2N[C@H](C(=O)O)CC[C@H]2C)cc1 | 0.305
C#CCCCON=C1[C@H]2CCn3c(=O)n([C@@H](CC)c4ccccc4)c(=O)n3[C@H]2[C@H](O)[C@@H]2O[C@H]12 | 0.0573
O=C1CCCC=C1C(O)C1CCCCC1 (stereo unspecified) | 0.214
C[C@@H](c1ccccc1)N1C(=O)[C@H]2[C@H]3[C@H](O)[C@H](O)CC(=NOC[C@@H](O)COCc4ccco4)[C@H]3CC[C@H]2C1=O | 1.51
CCOC(=O)[C@H](CC(C)C)NC(=O)CCC1CC(OC(=O)NCCc2ccc(F)cc2)CC2(CCCC(COC(=O)NCc3cccc4ccccc34)O2)O1 (stereo partly specified) | 0.282
COC(=O)[C@H](C)NC(=O)CCC1CC(OC(=O)NCCc2ccc(F)cc2)CC2(CCCC(COC(=O)NCCc3ccccc3OC)O2)O1 (stereo partly specified) | 0.559
CCOC(=O)CCN1C(=O)[C@H]2[C@H]3[C@H](O)[C@H](O)CC(=NOCC(C)C)[C@@H]3CC[C@H]2C1=O | 1.45
CC[C@@H](c1ccccc1)n1c(=O)n2n(c1=O)[C@H]1[C@H](O)[C@@H]3O[C@@H]3C(=NOCc3ccccc3)[C@H]1CC2 | 0.283
COc1ccc(O[C@H]2C=C[C@@H](c3ccccc3)O[C@@H]2CON=C(C)CCN2CCCc3nc(C)c(C)cc32)cc1 | 0.369
COC(OC)[C@@H](C)[C@H](OC)[C@@H](C)[C@H](OC)c1ccccc1 | 0.473
CC(CCN1CCc2nc(-c3ccccc3)c(-c3ccccc3)cc2C1)=NO[C@@H](C)c1cc(-c2c(C)cc(C)cc2C)no1 | -0.583
CO[C@H]1COC(=O)CCC[C@H](C)[C@H](OC)COC(=O)CC=C[C@@H]1C | 1.15
COC(=O)[C@H](CCSC)NC(=O)CC=C[C@@H](C)CO | 1.5
C[C@H]1CC[C@@H](C(=O)O)N[C@@H]1c1cccc(N2CCCC2=O)c1 | 0.456
C#CCCCON=C1C[C@@H](O)[C@@H](O)[C@@H]2[C@@H]3C(=O)N([C@@H](C)c4ccccc4)C(=O)[C@@H]3CC[C@@H]12 | -0.13
COC(=O)[C@H](C)NC(=O)CCC1CC(OC(=O)NCc2ccc3c(c2)OCO3)CC2(CCCC(COC(=O)NCc3ccccc3)O2)O1 (stereo partly specified) | 0.133
CCOC(=O)CCN1C(=O)[C@H]2[C@H]3[C@H](O)[C@H](O)CC(=NNC(=O)OCC)[C@H]3CC[C@H]2C1=O | 1.27
CC(C)(C)N1C(=O)[C@H]2[C@@H]3C(=CC[C@H]2C1=O)C(=O)[C@H]1O[C@H]1[C@H]3O | 1.04

SMILES | composite z-score
O=C1[C@H]2[C@H]3[C@H](O)[C@H](O)CC(=NO[C@@H]4O[C@H](CO)[C@@H](O)[C@H](O)[C@H]4O)[C@@H]3CC[C@H]2C(=O)N1C1CCCCC1 | 0.629
COc1ccc(COC(=O)NN=C2C[C@@H](O)[C@@H](O)[C@@H]3[C@@H]4C(=O)N([C@@H](C)c5ccccc5)C(=O)[C@@H]4CC[C@@H]23)cc1 | 0.448
COc1ccc(COC(=O)NN=C2C[C@@H](O)[C@@H](O)[C@@H]3[C@@H]4C(=O)N(Cc5ccccc5)C(=O)[C@@H]4CC[C@@H]23)cc1 | 0.172
CC(C)[C@@H](OCc1ccccc1)[C@H](C)C=NO[C@@H](C)c1cn([C@H](CO)Cc2ccccc2)nn1 | 0.191
CCOC(=O)[C@H](Cc1ccccc1)NC(=O)CCC1CC(OC(=O)NCc2ccc3c(c2)OCO3)CC2(CCCC(COC(=O)NCCOc3ccccc3)O2)O1 (stereo partly specified) | 0.58
COC(=O)[C@H](C)NC(=O)CCC1CC(OC(=O)NCc2ccc3c(c2)OCO3)CC2(CCCC(COC(=O)NCCCN3CCCC3=O)O2)O1 (stereo partly specified) | 0.826
O=C(NN=C1C[C@@H](O)[C@@H](O)[C@@H]2[C@@H]3C(=O)N(Cc4ccc5c(c4)OCO5)C(=O)[C@@H]3CC[C@@H]12)OCc1ccccc1 | -0.0473
CCN1C(=O)[C@H]2[C@H]3[C@H](O)[C@H](O)CC(=NOCC[C@@H]4C=C[C@H](OC(C)=O)[C@@H](COC(C)=O)O4)[C@@H]3CC[C@H]2C1=O | 0.63
COC(=O)[C@H](C)NC(=O)CCC1CC(OC(=O)NCc2ccc3c(c2)OCO3)CC2(CCCC(COC(=O)NCCC(C)C)O2)O1 (stereo partly specified) | 0.0784
CO[C@H]1COC(=O)CC=C[C@H](C)[C@H](OC)COC(=O)[C@@H](C)NC(=O)CC=C[C@@H]1C | 1.49
O=C1C=C[C@@H](O)[C@@H]2[C@@H]3C(=O)N(Cc4ccccc4)C(=O)[C@@H]3CC[C@@H]12 | 0.482
CCOC(=O)[C@H](Cc1ccccc1)NC(=O)CCC1CC(OC(=O)NCc2ccc3c(c2)OCO3)CC2(CCCC(COC(=O)NCCc3ccc(Cl)cc3)O2)O1 (stereo partly specified) | 0.43
COc1ccc(-c2cnnc(CCCn3ccnc3-c3ccccc3)n2)cc1 | 0.919
CCOC(=O)NN=C1C[C@@H](O)[C@@H](O)[C@@H]2[C@@H]3C(=O)N(c4ccc(F)cc4F)C(=O)[C@@H]3CC[C@H]12 | 0.529
C#CCCCON=C1C[C@@H](O)[C@@H](O)[C@@H]2[C@@H]3C(=O)N(CC)C(=O)[C@@H]3CC[C@H]12 | -0.0382
C[C@H]1CC[C@@H](C(=O)O)N[C@@H]1c1ccc(C#Cc2ccccc2)cc1 | 1.34
COC(=O)[C@H](C)NC(=O)CCC1CC(OC(=O)NCc2cccc3ccccc23)CC2(CCCC(COC(=O)NCc3ccccc3)O2)O1 (stereo partly specified) | 0.7
CC(=O)OC[C@H]1O[C@H](CC=NOC[C@@H](O)[C@H]2O[C@@H]3OC(C)(C)O[C@@H]3[C@H]2O)C=C[C@@H]1OC(C)=O | 0.0166
